High-throughput results as filed in PubChem.
Compounds with a hit are over-represented: about 10% of the library has one in this group of screens.
BAZ2B inh = qHTS Assay for Inhibitors of BAZ2B. Bromodomain adjacent to zinc finger domain protein 2B (Homo sapiens), Q9UIF8. AlphaScreen BAZ2B-H3K14Ac peptide displacement. Potency, µM (series often up to 114 µM), without a hit: at the highest dose activity change, negative = inhibition, actives largely listed as inhibitors. actives 4.4% (n = 360,000). AID 504333, 2011; also: potency is read from the fitted curve at half-maximal effect; % is scaled to controls: 0 for no effect and ±100 for the full control effect; nearly all actives have a fitted effect of over 60% in size
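Protein-peptide AlphaScreen: BAZ2B 50 nM, b-H3K14Ac 50 nM, 1x PBS pH 7.4 + 0.01% Tween-20. Preincubation 30 min RT; cpd 30 min RT (top 110 uM); beads 20 min RT, light-protected.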
HP1b binding inh = HTS for Inhibitors of HP1-beta Chromodomain Interactions with Methylated Histone Tails; Chromobox protein homolog 1 (Homo sapiens), P83916; Potency, µM (series often up to 114 µM), without a hit: at the top dose activity change, negative = inhibition, hits mostly inhibitors; actives 0.56% (n = 390,000); AlphaScreen HP1-beta / biotin-H3K9me3 peptide binding; also: potency is read from the fitted curve at half-maximal effect; nearly all actives have a fitted effect of over 70% in size
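HP1-beta protein (50 nM final) preincubated 30 min at room temperature with biotinylated H3(1-18)K9me3 peptide (50 nM) in PBS pH 7.4, 0.01% Tween-20, then compound added for 30 min. AlphaScreen streptavidin donor/nickel chelate acceptor beads (10 ug/mL final), 30 min dark, luminescence read.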
JMJD2A Tudor = qHTS Assay for Inhibitors of JMJD2A-Tudor Domain. AlphaScreen JMJD2A-Tudor / H3K4me3 peptide binding. actives 4.4% (n = 390,000). Potency, µM (doses to about 114 µM), for inactives: top-dose activity change, negative = inhibition, most hits filed as inhibitors. Lysine-specific demethylase 4A (Homo sapiens), O75164. AID 504339, 2011; also: potency is read from the fitted curve at half-maximal effect; % is scaled to controls: 0 for no effect and ±100 for the full control effect; nearly all actives have a fitted effect of over 50% in size
Six1-Eya2 inh = qHTS Assay for Inhibitors of the Six1/Eya2 Interaction | AlphaScreen GST-Six1/His-Eya2 binding, biochemical; active compounds read low | activity change, % (no concentration beside the values) | actives 0.56% (n = 360,000); in the data active = activity change below about -65%; inconclusive = mostly about -30% to -63%; also: % is scaled to controls: 0 for no effect and ±100 for the full control effect
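GST-Six1 + His-Eya2 (5X stock: 250/500 nM); Tris pH 8.0, 300 mM NaCl, 0.05% BSA, 0.02% Tween 20; GSH donor/Ni acceptor beads; 1 h 37 °C dark; AlphaScreen readout.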
CtBP-E1A blk = qHTS Assay for Inhibitors of the CtBP/E1A Interaction | AlphaScreen GST-E1A/His-CtBP binding, 1536-well; active compounds read low | activity change, % (concentration not given with the values) | actives 0.49% (n = 340,000) | AID 651724, 2012; in the data active = activity change below about -65%; inconclusive = mostly about -30% to -63%; also: % is scaled to controls: 0 for no effect and ±100 for the full control effect
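GST-E1A and His-tagged CtBP (125 nM each as 5X stock) were preincubated with pin-transferred compound for 2 h at 37 °C in the dark, then glutathione donor and nickel acceptor beads were added for 1 h before AlphaScreen reading.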
G9a block = qHTS Assay for Inhibitors of Histone Lysine Methyltransferase G9a | Histone-lysine N-methyltransferase EHMT2 (Homo sapiens), Q96KQ7 | G9a H3K9 monomethylation, AlphaScreen, 2 h | Potency, µM (top dose mostly 102 µM), for inactives: at the top dose activity, negative = inhibition, hits mostly inhibitors | actives 8.8% (n = 350,000); also: potency is read from the fitted curve at half-maximal effect; % is scaled to controls: 0 for no effect and ±100 for the full control effect; nearly all actives have a fitted effect of over 75% in size
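Step 1: enzyme (final 20 nM) with compound, 15 min RT. Step 2: substrate peptide 500 nM and SAM 20 uM, 2 h RT. Step 3: anti-H3K9me1 antibody and AlphaScreen beads, 10 min, then plate read.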
* hit, by the source's call; ? = inconclusive; . = no result shown; ! = repeats disagree; [ ] = another dose, or the depositor's remark. Unless noted, calls follow the shape of the dose curve; as a rule, active = well fitted inhibition curve with a large enough effect; inconclusive = small, poorly fitted or top-dose-only effect; inactive = no such curve, though single readings can be large or run the other way.

SMILES | BAZ2B inh | HP1b binding inh | JMJD2A Tudor | Six1-Eya2 inh | CtBP-E1A blk | G9a block
Cc1cccc(OCc2nnc(-c3ccccc3)o2)c1 | 96% | 115% | 82% | . | . | 18%[59 µM]
COc1ccc2[nH]c3c(=S)nc[nH]c3c2c1 | -31% | -21% | 1.6µM* | ? | ? | 3.5µM*
Fc1ccc(N2CCN(Cc3ccccn3)CC2)cc1 | 50µM* | ? | 11µM* | 4 | -5 | 3.5µM*
Cc1ccc(S(=O)(=O)Nc2nsc(N)n2)cc1 | -6% | 5% | 2% | 1 | -5 | 32µM*
O=C(CCN1C(=O)C2CC=CCC2C1=O)Nc1cccc(Cl)c1 (centres undefined) | -14% | 24% | -18% | 0 | -5 | ?
CCOC(=O)c1c(C)oc2nc(C)nc(N(C)Cc3ccccc3)c12 | -11%[57.1 µM] | 23% | 27% | . | . | -32%[59 µM]
OC(CN1CCCCC1)c1ccc2c3c(cccc13)CC2 (centres undefined) | . | -13% | -18% | 2 | -1 | .
O=S(=O)(c1ccc(Br)cc1)N1CCN(S(=O)(=O)c2ccc3c(c2)OCCO3)CC1 | . | . | -9% | . | . | .
Cn1cnc2nc[nH]c2c1=S | . | 12% | 3.5µM* | 2 | -2 | .
Cc1cccc(NC2=C/C(=N/S(=O)(=O)c3cccs3)c3ccccc3C2=O)c1 | 2.5µM* | ? | 5.6µM* | -23 | ? | ?
Cn1nccc1C(=O)NC(=S)Nc1sc2c(c1C#N)CCCCC2 | -4% | 14% | -9% | 0 | -9 | 50µM*
CN1CCN(S(=O)(=O)c2cccc(C(=O)Nc3cc(C(F)(F)F)ccc3N3CCCCC3)c2)CC1 | -11% | 12% | -31% | 1 | -16 | 45µM*
Cc1ccc(S(=O)(=O)CCC(=O)Nc2cc(Cl)ccc2-n2cncn2)cc1 | 9% | 15% | -22% | 4 | -7 | 56µM*
Nc1ccn([C@@H]2O[C@H](C(=O)N3CCSC3)[C@@H](O)[C@H]2O)c(=O)n1 | . | . | . | 2 | 10 | .
COc1ccc(NC(=O)CCS(=O)(=O)c2ccc(Br)s2)cc1 | ? | -32% | -30% | -1 | 2 | 18µM*
S=c1[nH]nc(-c2cccnc2)n1/N=C/C=C/c1ccco1 | 45µM* | 35% | 20µM* | -4 | 3 | .
CCOC(=O)c1sc(N)nc1C(C)(C)C | 9% | 0% | -6%[11.4 µM] | -3 | -1 | 16µM*
O=C(OCC(=O)N1CCN(C(=O)COC(=O)c2ccccc2NCCO)CC1)c1ccccc1NCCO | . | 41% | -2% | 0 | 6 | .
Cc1ccc(OCC(=O)NCC2(N(C)C)CCCCC2)cc1C | -5% | 36% | -7% | . | . | -10%[59 µM]
Cc1cc(=O)[nH]c(Nc2c(C)n(C)n(-c3ccccc3)c2=O)n1 | -5% | 15% | 1% | -14 | 17 | 22%[12.7 µM]
CCCC(=O)Nc1nnc2n1CCS2 | -11% | -2%[57 µM] | 79µM* | . | . | ?
CCOc1cc2[nH]c(=O)n(CCCCC(=O)N3CCN(c4ccccc4)CC3)c(=O)c2cc1OCC | 2% | 9% | -11% | . | . | -1%[59 µM]
COc1ccc2c(CC(=O)Nc3ccc(OC)c(S(=O)(=O)N4CCOCC4)c3)coc2c1 | -31% | 2% | -23% | -18 | -28 | 0%[59 µM]
C=CCNCCCCOc1c(Cl)cc(C)cc1Br | ? | 34% | 8% | 6 | 6 | ?
CC(Sc1nc(C(C)(C)C)cc(-c2ccccc2)c1C#N)C(=O)Nc1ccccc1 (centres undefined) | 8% | ? | -1%[57.1 µM] | 5 | 8 | 7.9µM*
